LYP act: activators of human LYP (PTPN22) phosphatase. Q9Y2R2. recombinant LYP, DiFMUP fluorescence; 0 = plate median, 100 = signal doubled. activation, % at 2 µM. 0.11% of 96,000 active. AID 697;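 active = activation at 2 µM above a set limit, the mean plus 5 SD, cut at about 37% in these data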
PLAP act: activates human placental alkaline phosphatase. P05187. purified PLAP enzyme, luminescent substrate read-out; stronger effect = higher value. activation fold at 20 µM. 1.2% of 96,000 active; in the data active = activation fold above about 2
Target sequence (P05187 whole entry, looked up): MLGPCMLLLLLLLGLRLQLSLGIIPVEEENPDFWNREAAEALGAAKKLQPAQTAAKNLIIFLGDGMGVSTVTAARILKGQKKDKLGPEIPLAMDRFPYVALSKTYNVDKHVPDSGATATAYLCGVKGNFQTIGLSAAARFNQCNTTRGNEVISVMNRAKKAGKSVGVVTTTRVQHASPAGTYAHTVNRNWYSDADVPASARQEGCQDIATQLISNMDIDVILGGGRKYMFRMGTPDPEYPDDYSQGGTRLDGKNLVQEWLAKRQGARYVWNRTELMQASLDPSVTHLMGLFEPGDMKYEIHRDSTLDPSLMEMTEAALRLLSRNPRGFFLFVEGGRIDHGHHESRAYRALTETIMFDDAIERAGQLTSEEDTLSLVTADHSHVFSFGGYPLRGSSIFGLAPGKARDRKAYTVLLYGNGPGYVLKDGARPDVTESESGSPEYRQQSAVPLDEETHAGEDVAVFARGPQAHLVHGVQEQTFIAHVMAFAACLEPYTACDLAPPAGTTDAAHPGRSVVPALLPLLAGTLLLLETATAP
LYP inh 2: blocks human PTPN22 phosphatase activity | recombinant LYP catalytic domain, DiFMUP fluorescence | inhibition, % at 2 µM | AID 640 | 0.21% of 96,000 active | Q9Y2R2;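 active = inhibition at 2 µM at or above a set limit, the screen mean plus 3 SD, cut at about 24% in these data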
FAK inh: FAK (human) kinase inhibition; Q05397; biochemical FAK kinase activity assay; inhibition, %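 (tested at 7 µM)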; 0.84% of 97,000 active
MRP-1 activ: activators of MRP-1; H69AR cells + doxorubicin, viability rescue, CellTiter-Glo; viability increase, % at 10 µM; 0.61% of 140,000 active; AID 799;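 active = viability gain under doxorubicin at or above a set limit, the compound median plus 3 SD, cut at about 4.7% in these data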;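 note: MRP-1 overexpressing cells given doxorubicin 25 µM after compound pretreatment; 18-22 h compound pretreatment then 72 h with doxorubicin before readout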
MRP resist rev: reverses drug resistance mediated by MRP; H69AR cells + 2 uM doxorubicin, CellTiter-Glo, 72 h; differential viability (reversal), % at 10 µM; 0.04% of 85,000 active;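 active = viability drop by adding the cancer drug above about 55%, with treated viability meeting a 40% cutoff, limit read from the data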;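 note: larger differential means the compound sensitizes cells more to doxorubicin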
LYP act confirm: LYP (PTPN22) phosphatase activation confirmation. 100 tested, under 10 active. AID 1031. activation, % at 2 µM. shares compounds with LYP act. Recombinant LYP, DIFMUP fluorescence; zero set by plate's median compound well; call rule not given here
FAK inh conf: FAK (human) inhibition confirmed | 28% of 750 active | inhibition, % at 7 µM | AID 794 | shares compounds with FAK inh | FAK kinase biochemical inhibition assay
Each line names hits and unclear results; the compound was inactive in the other large screens (follow-up assays come after a bar, where shown). Most compounds without a hit are left out; they make up all but 2.2% or so of the library. Cut-off read from the data, not from the text of the source, unless noted: active = inhibition above about 19%; inactive = the rest.

O=P(OCC(F)(F)C(F)F)(N1CCCCC1)N1CCCCC1	none
O=C(COc1ccccc1)N1CCN(C2CC3CCC2C3)CC1 (stereo not given)	none (no result: PLAP act)
NC1CCCCC1N=Cc1c(O)n(Cc2ccc(F)cc2)c(=O)[nH]c1=O (stereo not given)	PLAP act 2.8
O=c1[nH]c(=S)n(CCC2=CCCCC2)c(O)c1C=NCCCn1ccnc1	none
CC(=NCCC1=CCCCC1)c1c(O)[nH]c(=O)[nH]c1=O	none
CCN(CC)c1ccc(/C=N/c2sc3c(c2C#N)C2CCN3CC2)c(O)c1	none (no result: LYP act, PLAP act, LYP inh 2, FAK inh, MRP resist rev)
C=CCN(CC=C)Cc1c[nH]c2ccccc12	none (no result: MRP resist rev)
CCCCn1c(O)c(/C=C/C=Nc2ccccc2)c(=O)[nH]c1=O	none (no result: LYP act, PLAP act, LYP inh 2, FAK inh, MRP resist rev)
Cc1nn(CCC#N)c2c1P(=S)(N1CCCC1)OC(c1ccc(F)cc1)=N2 (stereo not given)	none
O=C1CC(N2CCC(n3c(=O)[nH]c4ccccc43)CC2)C(=O)N1c1ccc(F)cc1 (stereo not given)	MRP-1 activ 6.2
CCCCNC(=O)c1c(N)n(CCCOC)c2nc3ccccc3nc12	none (no result: LYP act, LYP inh 2, FAK inh, MRP resist rev)
CN1/C(=C\C=C\C2=[N+](C)c3ccc4ccccc4c3C2(C)C)C(C)(C)c2ccccc21	LYP inh 2 33
CC(N=Cc1c(O)[nH]c(=O)[nH]c1=O)c1ccccc1 (stereo not given)	none
Cc1cccc(NP(C)(=O)c2nc3c(s2)CCCC3)c1 (stereo not given)	none (no result: LYP act, PLAP act, LYP inh 2, FAK inh, MRP resist rev)
COc1ccc2c(c1)c(C(=O)O)c(C)n2CC(C)C	none
c1ccc2[nH]c(CCNC3CCCCC3)nc2c1	PLAP act 2.7
CC(C)CCn1c(N)c(C(=O)NCc2cccs2)c2nc3ccccc3nc21	FAK inh 23 | FAK inh conf inactive
CN(C)C(=O)Oc1ccc(OC(=O)c2ccccc2)cc1	MRP-1 activ 8.2
O=C1C(=O)c2ccccc2-c2ccccc21	FAK inh 59 (no result: MRP resist rev) | FAK inh conf 59
COc1ccc(NP(=O)(Nc2ccc(OC)cc2)Oc2ccccc2)cc1	none (no result: LYP act, PLAP act, LYP inh 2, FAK inh, MRP resist rev)
CN1/C(=C\C=Nc2ccccc2)C(C)(C)c2ccccc21	none (no result: MRP resist rev)
Cc1cccc(OP(=O)(NCc2ccccc2)Oc2cccc(C)c2)c1	none (no result: LYP act, PLAP act, LYP inh 2, FAK inh, MRP resist rev)
CC(C)CCC1(CN2CCCC2=O)C(=O)NC(=O)NC1=O	LYP act 39 | LYP act confirm inactive
COc1ccc(Cn2c(N)c(C(=O)NCc3ccco3)c3nc4ccccc4nc32)cc1OC	FAK inh 34 | FAK inh conf inactive
COCCNC(=O)c1c(N)n(CCC(C)C)c2nc3ccccc3nc12	FAK inh 26 | FAK inh conf inactive
CCCC1COC(Cn2cncn2)(c2ccc(Cl)cc2Cl)O1 (stereo not given)	LYP inh 2 62
O=C(COc1ccc(Br)cc1)N1CCN(C2CCCC2)CC1	MRP-1 activ 7.6
CC(C)CNC(=O)c1c(N)n(Cc2ccc3c(c2)OCO3)c2nc3ccccc3nc12	FAK inh 31 | FAK inh conf inactive
O/N=C/c1c[nH]c2ccccc12	FAK inh 38 | FAK inh conf inactive
Cc1ccc2nc3c(cc2c1)CC1(C(=O)N(C)C(=O)N(C)C1=O)C1CCCCN31 (stereo not given)	MRP-1 activ 5.8
CCCCn1c(O)c(C=NC2CCCCC2N)c(=O)[nH]c1=O (stereo not given)	none
O=C1NC(=O)C(=Cc2cn(CCOc3ccc4c(c3)OCO4)c3ccccc23)C(=O)N1	LYP inh 2 26
O=c1[nH]c2ccccc2n1C1CCN(CCCC(c2ccc(F)cc2)c2ccc(F)cc2)CC1	none (no result: LYP act, PLAP act, LYP inh 2, FAK inh)
CC1CCN(S(=O)(=O)c2ccc(NN=C(C#N)C#N)cc2)CC1	LYP inh 2 26 (no result: MRP resist rev)
O=C1NC(=O)N(c2ccc(Cl)cc2)C(=O)/C1=C\c1ccc(Sc2nc3ccccc3[nH]2)o1	none (no result: LYP act, PLAP act, LYP inh 2, FAK inh, MRP resist rev)
Cc1nc2c(=O)n(C)c(=O)nc-2n(C)n1	LYP inh 2 32, FAK inh 68 (no result: PLAP act)
CCCCn1c(C)c(C(=O)O)c2cc(OC)ccc21	FAK inh 32 | FAK inh conf inactive
CCN1CCN(C(=O)COc2ccc3c(c2)C(=O)CC2(CCN(C(C)=O)CC2)O3)CC1	PLAP act 2.7
COc1ccc(P2(=O)Nc3ccccc3N2)cc1	FAK inh 40 | FAK inh conf inactive
CCCCCCn1c(O)c(C=NC2CCCCC2N)c(=O)[nH]c1=O (stereo not given)	none
O=C(C1CC(=O)N(C2CCCCCCC2)C1)N1CCC2(CC1)OCCO2 (stereo not given)	none
O=C(Nc1ccc(F)cc1)c1c(O)c2c(n(Cc3ccccc3)c1=O)CCCC2	MRP-1 activ 9.0 (no result: LYP act, PLAP act, LYP inh 2, FAK inh, MRP resist rev)
O=c1[nH]c(=O)n(CCC2=CCCCC2)c(O)c1C=NCCCn1ccnc1	PLAP act 2.1
CCCCOC(=O)C1=C(N)OC2=C(C(=O)CCC2)[C@]12C(=O)N(C)c1ccccc12	none (no result: LYP act, LYP inh 2, FAK inh)
O=C1NC(=O)N(c2ccc3c(c2)OCO3)C(=O)/C1=C/c1ccc(N2CCCC2)o1	none (no result: LYP act, PLAP act, LYP inh 2, FAK inh, MRP resist rev)
Cc1ccc(-n2c(O)c(C=NC3CCCCC3N)c(=O)[nH]c2=O)cc1C (stereo not given)	PLAP act 2.2
CCC(=NCc1ccc(F)cc1)c1c(O)n(C)c(=O)n(C)c1=O	none (no result: MRP resist rev)
O=C(O)C1C2CCC(O2)C1C(=O)NC1CCCCC1 (stereo not given)	none (no result: LYP act, PLAP act, LYP inh 2, FAK inh, MRP resist rev)
CN(C(=O)Oc1ccc(C(=O)c2ccc(Cl)cc2)cc1)c1ccccc1	none (no result: LYP act, PLAP act, LYP inh 2, FAK inh, MRP resist rev)
Nc1c(C(=O)NC2CCCC2)c2nc3ccccc3nc2n1CC1CCCO1 (stereo not given)	FAK inh 36 | FAK inh conf inactive

Bioassay records deposited in PubChem by several laboratories.
